Test results published in PubChem BioAssay (Tox21).
Inconclusive results are not listed. Unmarked numbers belong to inactive results. Active and inactive are the calls of the source. Calls follow the shape of the full dose curve.

Test: qHTS assay for small molecules that induce genotoxicity in human embryonic kidney cells expressing luciferase-tagged ATAD5 - cell viability (AID 651634); also: nearly all actives have a fitted effect of over 25% in size
Settings: HEK293T ATAD5-luc cells viability, CellTiter-Fluor, 15.5 h; series mostly up to 83.3 µM; activity, negative = cytotoxicity: at the top concentration
From the text: National Center for Advancing Translational Sciences [NCATS]
NIH Chemical Genomics Center [NCGC]
U.S. Environmental Protection Agency [EPA]
National Institutes of Environmental Health Sciences [NIEHS]
National Toxicology Program [NTP]
U.S. Food and Drug Administration [FDA]
Enhanced Level of Genome Instability Gene 1 (ELG1; human ATAD5) protein levels increase in response to various types of DNA damage. Using a luciferase reporter-gene tagged with ElG1, a cell-based assay [developed by Kyungjae Myung, NHGRI, NIH] was used to measure the induction of ATAD5 in human embryonic kidney cells (HEK293T). So, increase in luciferase activity can be used to identify the compounds that cause genetic stress. In addition to genotoxicity, these cells were also used to test for cytotoxicity by measuring the protease activity within live cells.
Tox21 Assay Protocol Summary:
For cytotoxicity screening, 2,000 cells in 5 uL/well were dispensed into white, solid-bottom 1536-well plates using a Multidrop Combi (Thermo Scientific) dispenser. Following transfer of 23 nL compound or DMSO vehicle by a pin tool, the plates were incubated 15.5 hr at 37C and 5% CO2. 1 ul CellTiter-Fluor reagent (Promega, Madison, WI) was then added to each plate and following 30 min incubation at 37C, fluorescence intensity was quantified on a ViewLux CCD-based plate reader.
% is scaled to controls: 0 for no effect and ±100 for the full control effect.

| SMILES | Potency | activity, negative = cytotoxicity |
| --- | --- | --- |
| CCN(CC)C(=O)[C@@H]1C=C2c3cccc4[nH]cc(c34)C[C@H]2N(C)C1 | inactive | – |
| NC(=O)c1cc([N+](=O)[O-])cc([N+](=O)[O-])c1 | – | -5.5% |
| COP(N)(=S)Oc1ccccc1C(=O)OC(C)C (stereo not given) | – | 28% |
| CCOc1nc(C(Cl)(Cl)Cl)ns1 | – | 4.67% |
| CCCCc1ccc(O)cc1 | – | -4.05% |
| ClCC(Cl)Cl | – | 16.5% [at 95.3 µM] |
| CCCCOC(=O)c1ccccc1N | – | -2.99% [at 95.3 µM] |
| CCN(CC)c1nc(C)cc(OP(=S)(OC)OC)n1 | – | 21.6% |
| O=C1OC(c2ccc(O)c(S(=O)(=O)O)c2)(c2ccc(O)c(S(=O)(=O)O)c2)c2c(Br)c(Br)c(Br)c(Br)c21 | – | -9.66% |
| CC(=O)CC(c1ccc(Cl)cc1)c1c(O)c2ccccc2oc1=O (stereo not given) | – | -15.2% [at 95.3 µM] |
| CCC1(c2ccccc2)C(=O)NC(=O)NC1=O | inactive | – |
| CCC(C)(C)c1cc(-n2nc3ccccc3n2)c(O)c(C(C)(C)CC)c1 | – | -2.86% [at 95.3 µM] |
| C[C@]1(O)CC[C@H]2[C@@H]3CCC4=CC(=O)CC[C@]4(C)[C@@]3(F)[C@@H](O)C[C@@]21C | – | -6.76% |
| CCCCCCBr | – | 5.69% [at 95.3 µM] |
| NC1=NC(=O)C(c2ccccc2)O1 (stereo not given) | – | 16.8% |
| O=S(=O)(O)C(F)(F)C(F)(F)C(F)(F)C(F)(F)C(F)(F)C(F)(F)F | – | 22.3% |
| [Cl][Sn]([Cl])([Cl])[Cl] | – | 7.33% [at 95.3 µM] |
| COC(=O)C1=CCCN(C)C1 | – | -7.16% |
| CCCCP(CCCC)CCCC | – | 15.7% |
| CC(C)CC(N(C)C)C1(c2ccc(Cl)cc2)CCC1 (stereo not given) | – | -7.87% |

| SMILES | Potency | activity, negative = cytotoxicity |
| --- | --- | --- |
| O=C(CCN1CC1)OCC(CO)(COC(=O)CCN1CC1)COC(=O)CCN1CC1 | – | -11.5% |
| CC1(C)COP(Oc2ccccc2)OC1 | – | 17.9% |
| CC1(C)CON(Cc2ccccc2Cl)C1=O | – | 11.6% |
| CC(Oc1ccc(Oc2ncc(C(F)(F)F)cc2Cl)cc1)C(=O)O (stereo not given) | – | -13% |
| O=C(Oc1ccc(Br)cc1)N1CCN2CCC1CC2 | – | 18.8% |
| c1coc(-c2nc3ccccc3[nH]2)c1 | – | 6.49% |
| O=NN1CCN(N=O)CC1 | – | 2.08% |
| CC(=O)Nc1cc([As](=O)(O)O)ccc1O | – | 12.2% |
| OC(c1ccccc1)(c1ccccc1)C1CCNCC1 | – | 19.9% [at 39.1 µM] |
| CCSC(=O)N(CC)C1CCCCC1 | – | 7.23% |
| COC(=O)C(c1ccccc1)C1CCCCN1 (stereo not given) | inactive | – |
| CC(=O)C(Cl)Cl | – | 4.3% [at 95.3 µM] |
| COP(=S)(OC)Oc1c(Cl)cc(C)cc1Cl | – | 21% |
| CC(C=O)Cc1ccc2c(c1)OCO2 (stereo not given) | – | 12.1% |
| CCCCC(=O)Cl | – | 8.69% [at 95.3 µM] |
| CCCCN(CCCCO)N=O | – | -11.9% |
| CN1C[C@@H](NS(=O)(=O)N(C)C)C[C@@H]2c3cccc4c3c(cn4C)C[C@H]21 | – | -9.06% |
| O=C(N[C@H]1CN2CCC1CC2)c1cc2ccoc2cn1 | – | 28.7% |
| O=C(NCO)NCO | – | 12% [at 95.3 µM] |
| O=[N+]([O-])c1cccc2c([N+](=O)[O-])cccc12 | – | 7.79% [at 95.3 µM] |
